Experimental findings from PubChem BioAssay (NCI) are described below.

Compounds without any hit were thinned out: in the full panel of roughly 83,000, 20% have a hit.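 For each line, cells grew in 96-well plates with the test compound present at a single concentration for 48 hours.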 Calls of active or inactive are those of the source.

The assay deals with IGROV1 ovarian. Nature of the assay: NCI-60 one-dose screen, 48 h (100 = growth as untreated, 0 = no growth, -100 = all killed). The conditions noted are these: 10 µM unless noted. As for the experimental part: Growth inhibition of the IGROV1 human tumor cell line is measured as a screen for anti-cancer activity. Cells are grown in 96 well plates and exposed to the test compound for 48 hours. Compounds are tested at a single concentration, which is 10^-5 M for most compounds. The reported endpoint is percent growth (GI% or GIPRCNT), where numbers from 0 - 100% represent growth inhibition, and numbers from -100% - 0 represent cell death. For example, a value of 40 represents 60% growth inhibition. A value of 0 means no net growth occurred over the course of the experiment. A value of -40 indicates 40% of cells at the beginning of the experiment died by the end of the experiment. A value of -100 means all cells are dead at the end of the experiment.
NCI-60 Human Tumor Cell Lines Screen was performed using the standard one-dose NCI protocol, which is described in more detail at https://dtp.cancer.gov/discovery_development/nci-60/default.htm.
Compounds with GIPRCNT values below 10 were considered active. Activity score was based on GIPRCNT using the following formula: […]
Score is 0 for GIPRCNT values of 100 or above, 50 for GIPRCNT values of 0, and 100 for GIPRCNT values of -100.
Turning to `O=S(=O)(Nc1ccc(-n2cnc3cc(-c4ccc(O)cc4)ccc32)cc1)C1CC1`, the growth is 86% (inactive).

Take `COc1ccc(Cn2cc3c(c2-c2ccccc2)CCCc2cnoc2-3)cc1`: the growth was 51.5% (inactive). The result for `COc1cc(/C=C/C(=O)c2ccc(NC(=O)COc3cccc4cccnc34)cc2)cc(OC)c1OC` reads 69.4% (inactive); that for `C/C=C/C=C1\C[C@H]2CO[C@H](O2)C1=O`, 97.7% (inactive). Regarding `Nc1cc(F)ccc1NC(=O)c1ccc(NC(=O)C/C=C/c2cccnc2)cn1`, the growth is 13.8% (inactive). As to `COc1cc([C@H]2OC[C@H]3[C@@H]2CO[C@@H]3c2ccc(O)c(OC)c2)ccc1O`, the growth is 69.9% (inactive). Take `O=C1c2c(c3c4cc(Br)ccc4[nH]c3c3ccc4ccccc4c23)C(=O)N1CCN1CCNCC1`: the growth is 68.5% (inactive). For the compound `CC1COc2c(N3CCN(C)CC3)c(F)cc3c(=O)c(C(=O)N/N=C/c4cc[nH]c4)cn1c23` (stereo not given), the growth was 26.6% (inactive). Then `CC1CCc2c(sc3nc(SCC(=O)N/N=C/c4ccc(Cl)cc4)n(-c4ccccc4)c(=O)c23)C1` (stereo not given), with 100% (inactive). Regarding `O=C(COc1cccc2cccnc12)Nc1ccc(C(=O)/C=C/c2ccc(Cl)cc2)cc1`, the growth is 88.8% (inactive). With `CC(C)c1nn(-c2ccccc2)c(N2CCCCC2)c1/C=N/NC(N)=S`, the growth was 83.9% (inactive). The result for `C=CCn1c(SCC(=O)Nc2cccc(C(=O)/C=C/c3ccc(OC)c(OC)c3)c2)nc2ccccc2c1=O` reads 90.5% (inactive); that for `COc1ccc(-c2nnc(/N=C3/C(=O)Nc4ccc(Br)cc43)o2)cc1`, 91.9% (inactive). Regarding `COc1ccc(CCN2C(=O)/C(=C/c3nc(CO)cs3)SC2=S)cc1`, the growth was 91.4% (inactive). For `NC(=S)N/N=C(/C=C/c1cn(-c2ccccc2)nc1-c1ccc(Cl)cc1)c1cc2ccccc2oc1=O`, the growth is 36% (inactive). Then `CCOc1ccc2nc(NC(=O)Nc3ccccc3C)sc2c1`, with 49.5% (inactive). Then `CC(=O)c1sc(Nc2cccc(Nc3nc(C)c(C)s3)c2)nc1C`, with 26.4% (inactive); and `COc1ccc([C@H]2[C@H](O)C(=O)N2c2cc(OC)c(OC)c(OC)c2)cc1`, with 29.6% (inactive); and `C=C(C)[C@@H]1CC[C@]2(C(=O)ON)CC[C@]3(C)[C@H](CC[C@@H]4[C@@]5(C)C/C(=C/c6ccc(Br)cc6)C(=O)C(C)(C)[C@@H]5CC[C@]43C)[C@@H]12`, with 90.4% (inactive). On to `COc1ccc2c(ccn2C(=O)N2c3ccccc3Sc3ccccc32)c1`, for which the growth was 39.2% (inactive). The result for `C#C[C@]1(O)CC[C@H]2[C@@H]3CC=C4c5sc(C6CCOCC6)nc5CC[C@]4(C)[C@H]3CC[C@@]21C` reads 90.8% (inactive); that for `C#C[C@]1(O)CC[C@H]2[C@@H]3CC=C4c5sc(Nc6cc(Cl)ccn6)nc5CC[C@]4(C)[C@H]3CC[C@@]21C`, 40.1% (inactive). For the compound `O=C(Cn1cc(CN2C(=O)c3ccc([N+](=O)[O-])cc3C2=O)nn1)Nc1ccccc1Br`, the growth was 97.5% (inactive). The result for `C=CCn1c(SCC(=O)Nc2cccc(C(=O)/C=C/c3ccc(Br)cc3)c2)nc2ccccc2c1=O` reads 93.6% (inactive). Regarding `O=C1c2c(c3c4ccc(Br)cc4oc3c3[nH]c4ccccc4c23)C(=O)N1CCO`, the growth is 43.4% (inactive). `COc1cc(NC2=C(Cl)C(=O)c3nc(C)ccc3C2=O)cc(OC)c1`: the growth was -23.1% (active). The result for `O=C(CCCCCCN1CC(=O)N2[C@@H](c3cccc(Br)c3)c3[nH]c4ccccc4c3C[C@H]2C1=O)NO` reads 2.39% (active); that for `COC[C@]12CC[C@@H](C)[C@H](C)[C@H]1C1=CC[C@@H]3[C@@]4(C)CCCNC(C)(C)[C@@H]4CC[C@@]3(C)[C@]1(C)CC2`, 30.2% (inactive); that for `CCN(CC)CCN1C(=O)c2c(c3c4cc(Br)ccc4[nH]c3c3ccc4ccccc4c23)C1=O`, -83.7% (active).

`CC(C)(C)OC(=O)N1CCN(S(=O)(=O)/N=C2\NC(=O)NC2=C(Cl)Cl)CC1`: the growth is 84% (inactive). The result for `O=C1/C(=C/c2ccc([N+](=O)[O-])cc2)SC(=Nc2ccccc2)N1Nc1ccccc1` reads 61.9% (inactive); that for `COc1ccc(/C=N\NC(=O)c2ccc3nc(-c4ccc(Br)cc4)[nH]c3c2)cc1`, 20% (inactive); that for `Cc1ccc(-c2cc3nc(C(Cl)Cl)nc(-c4ccccc4)n3n2)cc1`, 94.3% (inactive).

Take `Cn1ccnc1C(=O)/C=C/c1ccc(C(=O)Nc2ccc(NC(=O)CCNC(=O)c3csc(Br)n3)cc2)cc1`: the growth was 41.7% (inactive). The result for `CC(=O)Nc1nc2c(s1)C1=CC[C@H]3[C@@H]4CC[C@H](C(C)=O)[C@@]4(C)CC[C@@H]3[C@@]1(C)CC2` reads 99.1% (inactive). For the compound `CCOC(=O)/C=c1\sc2n(c1=O)C1C(NN=2)N(CC)C(=O)N1CC` (stereo not given), the growth is 59.6% (inactive). As to `N#C/C(=C\c1ccc(Cl)cc1Cl)C(N)=O`, the growth was 102% (inactive). Then `CN1CCN(Cc2ccc(NC(=O)c3cncc(C#Cc4cnc5ccc(O[C@H]6CCOC6)nn45)c3)cc2C(F)(F)F)CC1`, with -57.6% (active); and `Clc1ccc(-c2csc(Nc3cccc(Nc4csc(-c5ccc(Cl)cc5)n4)c3)n2)cc1`, with 50.6% (inactive). For the compound `COc1ccc(-c2nnc(SCc3ccc(O)c4ncccc34)n2-c2ccccc2)cc1`, the growth is 10% (inactive).
